For test [1], the system named is Staphylococcus aureus. As to conditions: Concentration 32 ug.mL-1;; ASSAY_TEST Inhibition of Bacterial Growth; detection method Absorption (OD600); MEDIA CAMHB; plate type 384well; NBS; CORNING #3640; time 18 hr.
Test [2] has as its system Escherichia coli. As to conditions: Concentration 32 ug.mL-1;; ASSAY_TEST Inhibition of Bacterial Growth; detection method Absorption (OD600); MEDIA CAMHB; plate type 384well; NBS; CORNING #3640; time 18 hr.

Results with a measured potency or affinity are listed apart.

With `COc1ccc(-c2cc3c4nnc(SCC(=O)Nc5ccc(C)cc5Cl)n4ccn3n2)cc1`, the Inhibition (in general, the drop in the measured response relative to a control, in per cent) in test [1] is 2.3%; in test [2], -3.13%.

Take `COc1ccccc1NC(=O)Cn1c(=O)c2nnc(C(C)C)n2c2ccccc21`: the Inhibition in test [1] is recorded as 22.81%; in test [2], -0.08%.

Regarding `CCCc1nnc2c(=O)n(CC(=O)Nc3ccc(NC(C)=O)cc3)c3ccccc3n12`, the Inhibition in test [1] is 9.51%; in test [2], -0.84%.

On to `CC(=O)Nc1ccc(NC(=O)CSc2nc3ccccc3n3cnnc23)cc1`, for which the Inhibition in test [1] is reported as -1.2%; in test [2], 2.28%.

Take `COc1ccc(NC(=O)c2ccc3nn(CC(=O)Nc4cc(Cl)ccc4OC)c(=O)n3c2)cc1`: the results for the Inhibition in test [1] and in test [2] were 7.85% and -6.87%, respectively.

Take `Cc1ccc(Sc2nccn3c(=O)n(CC(=O)Nc4ccc(Br)cc4)nc23)c(C)c1`: the Inhibition in test [1] is listed as -1.98%; in test [2], -4.39%.

`COC(=O)c1cccc(NC(=O)Cn2nc3ccc(-c4ccccc4)nn3c2=O)c1`: the figures for the Inhibition in test [1] and in test [2] were -7.92% and -13.96%, respectively.

For the compound `COc1cccc(-c2noc(Cn3nc4ccc(-c5ccccc5)nn4c3=O)n2)c1OC`, the Inhibition is 13.66% in test [1] and -2.67% in test [2].

Turning to `N#Cc1cccc(NC(=O)Cn2nc3c4cc(-c5ccc(Cl)cc5)nn4ccn3c2=O)c1`, the results for the Inhibition in test [1] and in test [2] were 2.28% and -5.31%, respectively.

With `CCc1nnc2c(S(=O)(=O)N(Cc3ccccc3C)c3ccc(C(C)C)cc3)cccn12`, the Inhibition in test [1] is 3.95%; in test [2], -8.12%.

In the case of `CCc1nnc2c(S(=O)(=O)N(Cc3ccccc3F)c3ccc(F)cc3)cccn12`, the results for the Inhibition in test [1] and in test [2] were 1.79% and -1.76%, respectively.

For the compound `O=c1c2nnc(SCc3ccccc3F)n2ccn1-c1ccc(F)cc1`, the Inhibition is reported as 19.41% in test [1] and -3.23% in test [2].

As to `Cc1cc2nn(CC(=O)Nc3ccccc3)c(=O)n2c(Nc2ccc(C)c(F)c2)n1`, the Inhibition was 8.29% in test [1] and -1.41% in test [2].

Take `CN(Cc1ccccc1)C(=O)CSc1nnc2c3cc(-c4ccccc4)nn3ccn12`: the figures for the Inhibition in test [1] and in test [2] were 11.08% and -11.2%, respectively.

For the compound `Cc1ccc(NC(=O)Cn2nc3c(SCc4ccccc4)nccn3c2=O)cc1C`, the Inhibition in test [1] is recorded as 6.06%; in test [2], -10.79%.

Consider `CCCCOc1ccc(-c2cc3c4nnc(SCC(=O)Nc5ccc(C)c(F)c5)n4ccn3n2)cc1`, for which the Inhibition is 5.13% in test [1] and -2.67% in test [2].

For `O=S(=O)(c1ccc2nncn2c1)N(Cc1cccc(Cl)c1)c1ccc2c(c1)OCO2`, the Inhibition in test [1] is 4.03%; in test [2], -10.92%.

On to `Cc1ccc(NC(=O)Cn2nc3ccc(SC(C)C)nn3c2=O)cc1F`, for which the Inhibition in test [1] is listed as -3.37%; in test [2] it was -1.63%.

Take `COc1ccccc1N1CCN(C(=O)Cn2nc3ccc(-c4ccccc4)nn3c2=O)CC1`: the Inhibition is listed as -11.69% in test [1] and -1.16% in test [2].

Turning to `COc1ccc(N(Cc2ccc(OC)c(F)c2)S(=O)(=O)c2ccc3nncn3c2)cc1`, the Inhibition is listed as 2.98% in test [1] and -0.06% in test [2].

In the case of `CC(C)c1nnc2c(SCC(=O)Nc3ccccc3Br)nc3ccccc3n12`, the values for the Inhibition in test [1] and in test [2] were 6.58% and -0.85%, respectively.

In the case of `COc1cccc(NC(=O)Cn2nc3c(=O)n(-c4ccc(Br)cc4)ccn3c2=O)c1`, the values for the Inhibition in test [1] and in test [2] were -2.73% and -3.42%, respectively.

`COc1cc(NC(=O)Cn2nc3ccc(SC(C)(C)C)nn3c2=O)cc(OC)c1OC`: the Inhibition is on record as 10.38% in test [1] and 1.07% in test [2].

As for `CCc1ccccc1Sc1nccn2c(=O)n(CC(=O)Nc3ccc(C)cc3)nc12`, the Inhibition in test [1] is 2.48%; in test [2], -9.52%.

Consider `CCCCc1ccc(NC(=O)CSc2nc3ccccc3n3c(C(C)C)nnc23)cc1`, for which the Inhibition is on record as -8.95% in test [1] and -2.74% in test [2].

Consider `CC(C)c1nnc2c(=O)n(CC(=O)Nc3ccccc3)c3ccccc3n12`, for which the values for the Inhibition in test [1] and in test [2] were 12.53% and 4.36%, respectively.

For `CC(C)Sc1ccc2nn(CC(=O)Nc3ccc(F)cc3Cl)c(=O)n2n1`, the Inhibition is on record as -4.06% in test [1] and -3% in test [2].

As for `O=c1c2sccc2n2c(=O)n(Cc3ccc(Br)cc3)nc2n1Cc1cccs1`, the Inhibition in test [1] is on record as -10.81%; in test [2], -9.69%.

For the compound `O=C(Cn1nc2ccc(-c3ccccc3)nn2c1=O)NC1CCCCC1`, the figures for the Inhibition in test [1] and in test [2] were 8.4% and -1.26%, respectively.

With `CCOc1ccc(N(Cc2ccc(F)cc2)S(=O)(=O)c2ccc3nncn3c2)cc1`, the Inhibition was -10.69% in test [1] and -16.83% in test [2].

Regarding `CCOc1ccc(-n2ccn3c(=O)n(CC(=O)Nc4ccc(Br)cc4)nc3c2=O)cc1`, the Inhibition in test [1] is -12.91%; in test [2], -1.87%.

On to `CC(C)CCn1c(=O)c2sccc2n2c(=O)n(CC(=O)NC(C)C)nc12`, for which the figures for the Inhibition in test [1] and in test [2] were -2.24% and -10.46%, respectively.

In the case of `CCCCn1c(=O)c2sccc2n2c(=O)n(CC(=O)N3CCC(Cc4ccccc4)CC3)nc12`, the Inhibition is listed as -14.82% in test [1] and -3.89% in test [2].

For the compound `Cc1cccc(C)c1NC(=O)Cn1nc2c(SC3CCCCC3)nccn2c1=O`, the Inhibition in test [1] is recorded as 9.56%; in test [2], -6.16%.

As to `O=C(CSc1nnc2c(=O)n(-c3ccccc3)ccn12)Nc1ccc(Cl)cc1`, the results for the Inhibition in test [1] and in test [2] were 3.58% and -4.07%, respectively.

For `Cc1ccc(Cl)cc1NC(=O)Cn1nc2c(SC3CCCCC3)nccn2c1=O`, the results for the Inhibition in test [1] and in test [2] were 6.67% and -3.22%, respectively.

As for `COc1ccc(NC(=O)Cn2nc3c(Sc4ccccc4)nccn3c2=O)cc1Cl`, the values for the Inhibition in test [1] and in test [2] were -4.6% and -4.12%, respectively.

Turning to `Cc1ccc(-c2ccc3nn(CC(=O)N4CCN(c5ccccc5)CC4)c(=O)n3n2)cc1C`, the Inhibition in test [1] stood at 8.01%; in test [2], 2.66%.

Turning to `O=C(Cn1nc2c(Sc3cccc(F)c3)nccn2c1=O)Nc1ccc(F)c(Cl)c1`, the Inhibition is given as -0.79% in test [1] and -15.42% in test [2].

Consider `CCOc1ccc(NC(=O)Cn2nc3c4cc(-c5ccc(Cl)cc5)nn4ccn3c2=O)cc1`, for which the Inhibition is 0.29% in test [1] and -4.33% in test [2].

For `CCOc1ccc(C(=O)CSc2nnc3c(=O)n(-c4ccc(Br)cc4)ccn23)cc1`, the results for the Inhibition in test [1] and in test [2] were 15.75% and -1.32%, respectively.

For `Cc1ccccc1Oc1nccn2c(=O)n(CC(=O)Nc3cc(Cl)ccc3Cl)nc12`, the Inhibition in test [1] is recorded as 0.32%; in test [2] it was -4.76%.

For `O=C(CCc1nnc2c(N3CCCCC3)nc3ccccc3n12)NCCc1ccc(Cl)cc1`, the Inhibition in test [1] was 11.18%; in test [2], 0.17%.

Regarding `COc1ccc(C)cc1NC(=O)Cn1nc2c3cc(-c4ccc(C)c(C)c4)nn3ccn2c1=O`, the Inhibition in test [1] was 0.65%; in test [2], -4.8%.

Consider `CCc1ccccc1Sc1nccn2c(=O)n(CC(=O)Nc3ccc(Br)cc3)nc12`, for which the figures for the Inhibition in test [1] and in test [2] were -9.89% and 1.96%, respectively.

As to `Cc1ccc2c(c1)N(C(=O)Cn1nc3ccc(SC(C)(C)C)nn3c1=O)CCO2`, the Inhibition is 10.2% in test [1] and -0.14% in test [2].

Take `O=C(CSc1nc2ccccc2n2cnnc12)Nc1cc(C(F)(F)F)ccc1Cl`: the Inhibition in test [1] is 6.84%; in test [2], -4.72%.

Regarding `COc1cccc(CN(c2ccc(F)c(F)c2)S(=O)(=O)c2cccn3c(C)nnc23)c1`, the Inhibition in test [1] is on record as 17.08%; in test [2], 2.94%.

Regarding `Cc1ccc(-c2cc3c4nn(CC(=O)Nc5c(C)cccc5C)c(=O)n4ccn3n2)cc1`, the Inhibition in test [1] was 9.95%; in test [2], 0.29%.

Consider `Cc1cc2nn(CC(=O)Nc3ccc(F)cc3F)c(=O)n2c(Nc2ccc(F)c(C)c2)n1`, for which the Inhibition is listed as 5.82% in test [1] and -5.59% in test [2].

On to `COc1ccc(NC(=O)Cn2nc3c(Sc4cccc(C)c4)nccn3c2=O)cc1Cl`, for which the Inhibition in test [1] is recorded as -3.33%; in test [2], -13.54%.

Take `COc1cccc(-n2ccn3c(SCC(=O)NCc4ccc(Cl)cc4)nnc3c2=O)c1`: the Inhibition in test [1] is 10.06%; in test [2], -3.71%.

In the case of `CCc1ccc(N(Cc2ccccc2Cl)S(=O)(=O)c2cccn3c(C)nnc23)cc1`, the values for the Inhibition in test [1] and in test [2] were 18.06% and 0.45%, respectively.

Regarding `COc1cccc(CNC(=O)CSc2nnc3c(=O)n(-c4ccc(F)cc4)ccn23)c1OC`, the Inhibition came to 19.94% in test [1] and 2.01% in test [2].

As to `Cc1cccc(NC(=O)CSc2nnc3c(=O)n(-c4ccccc4)ccn23)c1`, the results for the Inhibition in test [1] and in test [2] were 7.18% and -6.81%, respectively.

The values above are taken from ChEMBL document CHEMBL4513146, “CO-ADD screening of Karazin Kharkiv National University (Ukraine) compounds”.
